Laboratory results published in PubChem BioAssay (EPA / NIEHS).
Records with an inconclusive call do not appear. Activity calls are given as the source filed them. Rule for the calls: active = hit-call score of the fitted dose curve at least 0.9, where 1 is the maximum; inconclusive = response in the unintended direction; inactive = score below 0.9.

Experiments:
[1] = biological target: mouse Peroxisome Proliferator-activated Receptor gamma (PPARg), Pparg (gene 19016) (UniProt P37238); experiment: ATG_mPPARg_XSP1: Attagene TRANS-FACTORIAL Multi-Species (XSP1) HepG2 Assay for mouse Peroxisome Proliferator-activated Receptor gamma (PPARg) (AID 2283802)
Summary of the method: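 HepG2 cells transiently transfected with GAL4-UAS reporter units driven by mouse PPARg–GAL4 chimera; 3 nM 6-alpha-fluorotestosterone present. After 24 h dosing, reporter mRNA quantified by RT-PCR, fluorescent labelling and capillary electrophoresis; gain of signal versus DMSO.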

[2] = biological target: Nuclear receptor subfamily 1 group I member 2 (Mus musculus) (UniProt O54915); experiment: ATG_mPXR_XSP1: Attagene TRANS-FACTORIAL Multi-Species (XSP1) HepG2 Assay for mouse Pregnane X Receptor (PXR) (AID 2283803)
Summary of the method: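 Transiently transfected HepG2 cells expressing a receptor-Gal4 chimera drive a GAL4-UAS reporter; 3 nM 6-alpha-fluorotestosterone included. Reporter mRNA read 24 h post-dose by RT-PCR and capillary electrophoresis; gain of signal relative to DMSO.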

[3] = biological target: human Thyroid hormone Receptor alpha (TRa), THRA (gene 7067) (UniProt P10827); experiment: ATG_hTRa_XSP1: Attagene TRANS-FACTORIAL Multi-Species (XSP1) HepG2 Assay for human Thyroid hormone Receptor alpha (TRa) (AID 2283805)
Summary of the method: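 HepG2 cells transiently transfected with GAL4-UAS reporter units expressing chimeric NR-Gal4 proteins, dosed 24 hours with 3 nM 6-alpha-fluorotestosterone present. Reporter mRNA measured by RT-PCR and capillary electrophoresis; gain of signal fitted versus DMSO.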

[4] = tested on: turtle Thyroid Hormone Receptor, alpha (TRa), gene 101949057; experiment: ATG_trTRa_XSP1: Attagene TRANS-FACTORIAL Multi-Species (XSP1) HepG2 Assay for turtle Thyroid Hormone Receptor, alpha (TRa) (AID 2283806)
Method: ATG_XSP1_multi-species_TRANS is a cell-based, multiplexed assay created by modifying the existing Attagene TRANS-FACTORIAL system to include a panel of nuclear receptors from some or all the following species: human (Homo sapiens), mouse (Mus musculus), frog (Xenopus laevis), zebrafish (Danio rerio), chicken (Gallus gallus), and turtle (Chrysemys picta). The ECOTOX-FACTORIAL format uses HepG2, a human liver cell line, with measurements taken at 24 hours after chemical dosing in a 24-well plate. Xsp1 included 3 nM 6-alpha-fluorotestosterone to partially stimulate the androgen receptor.ATG_trTRa_XSP1 is one of 29 assay components measured or calculated from the ATG_XSP1_multi-species_TRANS assay. It is designed to make measurements of mRNA induction, a form of inducible reporter, as detected with fluorescence intensity signals by Reverse transcription polymerase chain reaction (RT-PCR) and Capillary electrophoresis technology.The assay endpoint ATG_trTRa_XSP1 was analyzed in the positive analysis fitting direction relative to DMSO as the negative control and baseline of activity. […] Furthermore, this assay endpoint can be referred to as a primary readout, because this assay has produced multiple assay endpoints where this one serves a reporter gene function. […]

[5] = biological target: zebrafish Thyroid Hormone Receptor alpha (TRa), thraa (gene 30670) (UniProt Q98867); experiment: ATG_zfTRa_XSP1: Attagene TRANS-FACTORIAL Multi-Species (XSP1) HepG2 Assay for zebrafish Thyroid Hormone Receptor alpha (TRa) (AID 2283807)
Summary of the method: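 HepG2 cells transiently transfected with GAL4-UAS reporter units including a zebrafish TRa–Gal4 chimera, dosed 24 h with 3 nM 6-alpha-fluorotestosterone present. Reporter mRNA quantified by RT-PCR and capillary electrophoresis; gain versus DMSO.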

[6] = biological target: zebrafish Thyroid Hormone Receptor beta (TRb), thrb (gene 30607) (UniProt Q9PVE4); experiment: ATG_zfTRb_XSP1: Attagene TRANS-FACTORIAL Multi-Species (XSP1) HepG2 Assay for zebrafish Thyroid Hormone Receptor beta (TRb) (AID 2283809)
Summary of the method: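 HepG2 cells transiently transfected with multiplexed GAL4-UAS reporter units expressing chimeric zebrafish TRb–Gal4. Dosed 24 h with 3 nM 6-alpha-fluorotestosterone present; reporter mRNA measured by RT-PCR, HpaI digestion and capillary electrophoresis; gain of signal versus DMSO.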

[7] = ATG_XTT_Cytotoxicity_XSP1: Cytotoxicity Assessment in the Attagene TRANS-FACTORIAL Multi-Species (XSP1) HepG2 Assay (AID 2283810)
Method: ATG_XSP1_XTT_Cytotoxicity_multi-species is a cell-based, single-readout assay that uses HepG2, a human liver cell line, with measurements taken at 24 hours after chemical dosing in a 24-well plate. Xsp1 included 3 nM 6-alpha-fluorotestosterone to partially stimulate the androgen receptor.ATG_XTT_Cytotoxicity_XSP1 is an assay component measured from the ATG_XSP1_XTT_Cytotoxicity_multi-species assay. It is designed to make measurements of cell number, a form of viability reporter, as detected with fluorescence intensity signals by XTT cytotoxicity assay technology.This assay endpoint, ATG_XTT_Cytotoxicity_XSP1, was analyzed in the positive analysis fitting direction relative to DMSO as the negative control and baseline of activity. Using a type of viability reporter, loss-of-signal activity can be used to understand changes in the viability. Furthermore, this assay endpoint can be referred to as a primary readout, because the performed assay has only produced 1 assay endpoint. […]
Human liver HepG2 cells are transiently transfected with multiple reporter transcription units (MRTUs) in 6-well plates using FuGene 6 reagent (Roche; 3 ml FuGene/1 mg DNA). […] A major difference between the CIS and TRANS system is that in CIS activities of endogenous TFs are measured, whereas the TRANS assay evaluates changes in activities of exogenous, chimeric NR-Gal4 proteins. […]

[8] = ATG_M_06_XSP2: Attagene TRANS-FACTORIAL Multi-Species (XSP2) HepG2 Assay for M06 Transcription Factor (Internal Marker) (AID 2283811);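 note: internal background marker reporter mRNA measured by RT-PCR and capillary electrophoresis; hits are increases in signal above the DMSO baseline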
Summary of the method: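 HepG2 cells transiently transfected with GAL4-UAS multi-reporter constructs, dosed 24 h with 3 nM 6-alpha-fluorotestosterone plus 1.5 nM norgestrel present to stimulate androgen receptor. Reporter mRNA quantified by RT-PCR, 6-FAM labelling, HpaI digestion and capillary electrophoresis; gain-of-signal fitted versus DMSO baseline.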

[9] = biological target: frog Thyroid hormone Receptor alpha (TRa), thra-a (gene 397942) (UniProt P15204); experiment: ATG_frTRa_XSP1: Attagene TRANS-FACTORIAL Multi-Species (XSP1) HepG2 Assay for frog Thyroid hormone Receptor alpha (TRa) (AID 2283804)
Summary of the method: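 HepG2 cells transiently transfected with frog TRa-GAL4 chimeric reporter units, dosed 24 hr with 3 nM 6-alpha-fluorotestosterone present; reporter mRNA quantified by RT-PCR, fluorescent labelling and capillary electrophoresis, gain of signal versus DMSO.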

[10] = biological target: human Thyroid hormone Receptor beta (TRb), THRB (gene 7068) (UniProt P10828); experiment: ATG_hTRb_XSP1: Attagene TRANS-FACTORIAL Multi-Species (XSP1) HepG2 Assay for human Thyroid hormone Receptor beta (TRb) (AID 2283808)
Summary of the method: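 HepG2 cells transiently transfected with reporter units driving GAL4-UAS reporters for chimeric NR-Gal4 proteins; 24 h chemical exposure with 3 nM 6-alpha-fluorotestosterone present. Reporter mRNA quantified by RT-PCR and capillary electrophoresis, gain of signal versus DMSO.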

Measured: outcome

Chain of zebrafish Thyroid Hormone Receptor alpha (TRa), thraa (gene 30670) (Q98867 whole entry, looked up, the tested form may be a part): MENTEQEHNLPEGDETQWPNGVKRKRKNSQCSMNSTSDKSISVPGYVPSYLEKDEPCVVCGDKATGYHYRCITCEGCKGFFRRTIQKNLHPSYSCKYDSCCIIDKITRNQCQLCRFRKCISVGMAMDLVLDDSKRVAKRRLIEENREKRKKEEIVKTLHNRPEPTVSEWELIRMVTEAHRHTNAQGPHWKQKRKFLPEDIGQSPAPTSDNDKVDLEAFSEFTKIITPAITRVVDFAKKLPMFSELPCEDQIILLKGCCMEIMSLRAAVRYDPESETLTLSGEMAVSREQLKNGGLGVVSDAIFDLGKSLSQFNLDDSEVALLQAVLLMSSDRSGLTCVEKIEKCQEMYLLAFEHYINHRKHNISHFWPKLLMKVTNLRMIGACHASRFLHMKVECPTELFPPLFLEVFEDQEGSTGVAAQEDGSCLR
Chain of zebrafish Thyroid Hormone Receptor beta (TRb), thrb (gene 30607) (Q9PVE4 whole entry, looked up, the tested form may be a part): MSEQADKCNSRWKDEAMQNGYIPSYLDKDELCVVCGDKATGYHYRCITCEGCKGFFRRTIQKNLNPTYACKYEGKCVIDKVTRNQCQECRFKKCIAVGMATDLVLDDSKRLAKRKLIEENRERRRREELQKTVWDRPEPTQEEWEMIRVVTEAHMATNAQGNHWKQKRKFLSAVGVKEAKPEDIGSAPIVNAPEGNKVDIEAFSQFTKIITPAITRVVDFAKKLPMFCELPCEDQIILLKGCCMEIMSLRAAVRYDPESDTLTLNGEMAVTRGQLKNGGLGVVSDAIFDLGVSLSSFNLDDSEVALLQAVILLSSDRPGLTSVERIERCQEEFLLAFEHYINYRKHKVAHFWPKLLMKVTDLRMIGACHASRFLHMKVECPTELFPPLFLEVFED
Chain of Nuclear receptor subfamily 1 group I member 2 (Mus musculus) (O54915 whole entry, looked up, the tested form may be a part): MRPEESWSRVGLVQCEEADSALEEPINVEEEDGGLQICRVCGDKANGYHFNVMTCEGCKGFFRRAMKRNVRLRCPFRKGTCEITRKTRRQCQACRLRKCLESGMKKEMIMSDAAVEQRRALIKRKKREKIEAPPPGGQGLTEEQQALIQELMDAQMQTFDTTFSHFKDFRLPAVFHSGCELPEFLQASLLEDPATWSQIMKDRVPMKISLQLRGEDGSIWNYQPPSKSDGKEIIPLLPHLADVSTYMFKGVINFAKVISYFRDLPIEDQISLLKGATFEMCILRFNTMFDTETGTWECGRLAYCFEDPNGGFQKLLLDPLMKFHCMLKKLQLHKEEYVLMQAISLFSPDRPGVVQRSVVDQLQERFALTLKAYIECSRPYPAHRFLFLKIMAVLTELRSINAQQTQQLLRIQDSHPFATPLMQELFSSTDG
Chain of mouse Peroxisome Proliferator-activated Receptor gamma (PPARg), Pparg (gene 19016) (P37238 whole entry, looked up, the tested form may be a part): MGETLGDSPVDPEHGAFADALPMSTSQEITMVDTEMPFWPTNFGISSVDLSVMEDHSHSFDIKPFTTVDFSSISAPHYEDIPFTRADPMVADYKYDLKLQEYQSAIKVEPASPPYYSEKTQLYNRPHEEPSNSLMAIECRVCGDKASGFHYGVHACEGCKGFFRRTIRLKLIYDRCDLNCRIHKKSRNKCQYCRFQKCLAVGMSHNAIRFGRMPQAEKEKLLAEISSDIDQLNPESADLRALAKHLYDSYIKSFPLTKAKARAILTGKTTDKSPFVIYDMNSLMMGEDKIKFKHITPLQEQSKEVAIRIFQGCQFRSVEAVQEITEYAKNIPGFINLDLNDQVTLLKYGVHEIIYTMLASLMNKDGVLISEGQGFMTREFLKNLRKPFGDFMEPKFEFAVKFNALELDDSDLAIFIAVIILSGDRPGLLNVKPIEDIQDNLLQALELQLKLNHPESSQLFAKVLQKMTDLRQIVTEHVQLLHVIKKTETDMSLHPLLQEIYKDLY
Chain of human Thyroid hormone Receptor alpha (TRa), THRA (gene 7067) (P10827 whole entry, looked up, the tested form may be a part): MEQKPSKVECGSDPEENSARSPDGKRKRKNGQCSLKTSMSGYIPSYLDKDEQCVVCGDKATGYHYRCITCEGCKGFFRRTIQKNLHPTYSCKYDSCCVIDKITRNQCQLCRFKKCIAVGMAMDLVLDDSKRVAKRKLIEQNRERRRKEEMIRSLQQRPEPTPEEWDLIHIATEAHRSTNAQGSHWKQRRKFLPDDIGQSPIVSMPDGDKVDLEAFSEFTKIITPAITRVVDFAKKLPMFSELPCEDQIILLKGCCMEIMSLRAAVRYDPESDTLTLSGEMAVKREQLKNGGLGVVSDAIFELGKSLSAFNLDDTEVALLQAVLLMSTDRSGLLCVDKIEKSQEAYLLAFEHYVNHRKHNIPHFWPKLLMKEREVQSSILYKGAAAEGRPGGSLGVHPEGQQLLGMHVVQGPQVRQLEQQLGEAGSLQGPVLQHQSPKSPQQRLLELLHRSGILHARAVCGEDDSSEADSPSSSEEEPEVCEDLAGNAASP
Chain of frog Thyroid hormone Receptor alpha (TRa), thra-a (gene 397942) (P15204 whole entry, looked up, the tested form may be a part): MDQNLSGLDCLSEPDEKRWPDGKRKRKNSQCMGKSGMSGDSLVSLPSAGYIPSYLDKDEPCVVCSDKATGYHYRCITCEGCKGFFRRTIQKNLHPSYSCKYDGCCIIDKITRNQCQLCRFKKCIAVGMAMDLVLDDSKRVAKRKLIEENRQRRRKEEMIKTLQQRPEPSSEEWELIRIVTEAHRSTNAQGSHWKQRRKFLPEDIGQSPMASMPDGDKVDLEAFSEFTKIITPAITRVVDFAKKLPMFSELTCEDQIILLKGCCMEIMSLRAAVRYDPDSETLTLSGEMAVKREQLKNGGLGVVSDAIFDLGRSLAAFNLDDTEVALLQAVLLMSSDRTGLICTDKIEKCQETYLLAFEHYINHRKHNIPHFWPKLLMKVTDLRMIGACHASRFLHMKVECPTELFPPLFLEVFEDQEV
Chain of human Thyroid hormone Receptor beta (TRb), THRB (gene 7068) (P10828 whole entry, looked up, the tested form may be a part): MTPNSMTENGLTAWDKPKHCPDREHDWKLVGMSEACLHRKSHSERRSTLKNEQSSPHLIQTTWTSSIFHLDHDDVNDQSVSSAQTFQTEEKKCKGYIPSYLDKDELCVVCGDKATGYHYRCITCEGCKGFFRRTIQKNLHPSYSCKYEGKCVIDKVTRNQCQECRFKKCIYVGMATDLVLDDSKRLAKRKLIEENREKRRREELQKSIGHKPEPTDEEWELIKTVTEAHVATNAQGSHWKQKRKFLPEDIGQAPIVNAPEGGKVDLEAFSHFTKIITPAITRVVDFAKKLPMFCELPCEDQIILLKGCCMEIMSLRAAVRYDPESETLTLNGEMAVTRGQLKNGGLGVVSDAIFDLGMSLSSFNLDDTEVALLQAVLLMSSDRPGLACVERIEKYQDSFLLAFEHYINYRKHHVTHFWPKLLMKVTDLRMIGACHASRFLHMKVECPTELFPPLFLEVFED

CC[C@H](c1ccc(O)cc1)[C@@H](CC)c1ccc(O)cc1
not listed: [9] | [10]
inactive: all other assays above

CCC(C)(C)C1CCC(O)CC1 (centres undefined)
inactive: [2] | [9] | [5] | [10] | [6] | [8]

CCCOC(=O)c1ccc(O)cc1
inactive: [8]

c1ccc2c(c1)ccc1ccccc12
inactive: [8]

Cc1oc(-c2ccccc2)nc1CCOc1ccc(C[C@H](Nc2ccccc2C(=O)c2ccccc2)C(=O)O)cc1
inactive: [4] | [5] | [6] | [7] | [8]

O=C(O)Cc1cc(I)c(Oc2cc(I)c(O)c(I)c2)c(I)c1
inactive: [8]

O=c1c(-c2ccc(O)cc2)coc2cc(O)ccc12
inactive: [8]

CCC(=C(c1ccc(O)cc1)c1ccc(OCCN(C)C)cc1)c1ccccc1
inactive: [8]
